Columns and labels:
Experiment in all cases: PBM binding z-score (relative to random genomic background probes); higher = stronger binding; sequences stand for … in GC…GCGATTGACAGCGTAGAATGAAGG
[1] = tested on: RARb homodimer (NR concentration 270 nM)
Method in brief: (§1)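 Binding z-scores were set against random background probes. The data came from custom Agilent 4×180K protein-binding microarrays carrying double-stranded probes with 34-nt variable regions, incubated 1 h with ligand-free nuclear receptor dimers. Partner-specific antibodies detected binding, and scanned fluorescence was regression-normalized.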

[2] = tested on: RARg:RXRa (NR concentration 270 nM, RXRa partner concentration 90 nM)
Method in brief: as §1

[3] = tested on: RARg homodimer (NR concentration 270 nM)
Method in brief: as §1

[4] = tested on: RXRa DBDmut IVT, anti-RXR (DBD mutation: RXRa K156A/R161A, NR concentration 90 nM)
Method in brief: as §1

[5] = tested on: RXRa homodimer (NR concentration 180 nM)
Method in brief: as §1

[6] = tested on: THRa:RXRa (NR concentration 90 nM, RXRa partner concentration 90 nM)
Method in brief: as §1

[7] = tested on: THRa homodimer (NR concentration 90 nM)
Method in brief: as §1

[8] = tested on: VDR homodimer (NR concentration 270 nM)
Method in brief: as §1

Row | Sequence | PBM binding z-score [1] | PBM binding z-score [2] | PBM binding z-score [3] | PBM binding z-score [4] | PBM binding z-score [5] | PBM binding z-score [6] | PBM binding z-score [7] | PBM binding z-score [8]
1 | GCAGACAGGTGAAACGCAGGTATCTCAGGGTGGC | 0.0151 | 0.137 | 0.315 | -0.484 | 0.588 | 0.272 | -0.471 | -0.528
2 | CCTCGGAGGACAGAAGGTCAGAGCGGTCCGCTTT | 3.61 | 3.59 | 3.6 | 0.0416 | 1.82 | 2.35 | -0.136 | 0.0325
3 | AGAACGAGGGCAATGGGTTGATAGCACGGGTGGC | 1.6 | 1.47 | 1.68 | 1.84 | 1.09 | 1.12 | 0.645 | 4.19
4 | GCTTGTAGATGAAGGTTAAGAAAGACTAAGCTAA | 0.181 | 0.18 | 0.177 | -0.235 | 0.368 | 0.351 | -0.694 | -0.443
5 | ACTAGCAGGCCAACTTTGGGTCACTCAAACAAAG | 2.34 | 2.46 | 1.61 | -0.27 | 0.885 | 2.62 | 1.19 | 0.371
6 | TCATATAGGTAAATGCTAGGAGAAAGTCCGATCT | -0.501 | 0.278 | 0.46 | 1.67 | 0.597 | -0.0458 | -0.197 | -0.0177
7 | AGATCGAGGGCACGCTGAGTTGATAGCAGAGTAG | 0.796 | 1.71 | 1.86 | 1.57 | 0.933 | 1.63 | -0.107 | 1.65
8 | CGAACGAGGGCATGAGTTGCTAGCAAATGCCGAT | 0.64 | 1.05 | 1.42 | 2.17 | 0.709 | 1.11 | -0.232 | 1.05
9 | CAAACTTGGTCACGAAAGGTCAAAGTCGAATGAC | 4.71 | 6.15 | 6.2 | 1.4 | 7.01 | 4.07 | 0.947 | 3.11
10 | TCTTGGAGATCAATAGAGGTTAAGAAAGTGCGCT | 1.39 | 0.878 | 0.376 | 0.544 | 1.5 | 3.19 | -0.339 | 0.159
11 | TCATATAGGTAAAAGGTGAAGGTCGGTGTGGTAA | 2.64 | 2.21 | 1.23 | 1.73 | 3.05 | 1.94 | 1.05 | 0.941
12 | GCTCGGAGGACAAGGTAAGAGCTTTGTCCGTAGA | -0.035 | -0.119 | 0.491 | -0.345 | -0.527 | 0.97 | -0.444 | -0.59
13 | CCTAGGTGGTCAAGGTCACACACGCTATAGGTAC | 4.16 | 4.81 | 4.61 | 1.79 | 4.66 | 4.09 | 4.01 | 3.06
14 | ATCTCTAGGTAAGACTCAGTTCATTGAAGAACGC | 0.892 | 0.375 | 0.586 | 1.31 | 0.538 | 1.58 | 0.923 | 3.67
15 | TCATATAGGTAAACAGGTGAAAGTACGTAAGTTA | 0.897 | 0.775 | 0.637 | 1.58 | 1.31 | 0.952 | 0.331 | 0.523
16 | CCTACTGGGCCAAGGTCATTTATCAGTCAAAGCA | 3.46 | 3.47 | 2.79 | 1.61 | 3.07 | 3.27 | 2.44 | 3.42
17 | CGTCAAAGTTCAAATAAGGTAACGTAAAGCACGC | 4.02 | 5.64 | 6.52 | 4.78 | 5.4 | 5.07 | 2.01 | 4.33
18 | TCTCGGAGAACACGAAAGGTCAGAGCTCGACATC | 4.31 | 3.67 | 3.24 | 0.702 | 3.72 | 2.63 | 0.193 | 0.319
19 | ATCTCTAGGTAACACTCAGTTCAGTGAAGAACGC | 1.27 | 0.926 | 0.875 | 1.05 | 0.63 | 1.64 | 1.38 | 2.25
20 | TCGAGTAGGTTAGTCGGGGCGTTCAGCCAACATA | -0.146 | -0.702 | -0.632 | 0.213 | -0.538 | 0.808 | -0.254 | -0.484
21 | TCATATCGGTAATACAGGTGAAAGTCGGCATCTA | 0.531 | 0.354 | 0.441 | 1.09 | 0.783 | 0.59 | 0.42 | 0.435
22 | TCTGCTAGGTCAGTTGGTCAGCAAACGAGCTGCC | 2.52 | 2.78 | 3.8 | 0.526 | 0.98 | 1.35 | -0.0215 | -0.695
23 | ACAGGCAGGTGAGTGAAGGTAACTCAGCTGGACG | 0.0493 | -0.184 | 0.135 | -0.851 | 0.135 | 1.31 | -0.451 | -0.884
24 | CCTCGGAGGACAGAATGTCAGAGCTGTCCGCTTT | -0.0927 | -0.321 | 0.175 | -0.282 | -0.66 | -0.251 | -0.615 | -0.654
25 | GCGACTGGGGCATCAGCAGGATACCATAACTTAA | -0.0166 | -0.0136 | 0.464 | -0.418 | -0.172 | 0.271 | -0.673 | -0.734
26 | GCTATTCGTTGAAAGGGCAACCGAATGATTCTCG | 1.85 | 1.23 | 1.21 | 0.319 | 0.916 | 0.348 | -0.335 | -0.329
27 | GCTCGGAGGACAAGGTCAGCGCTTTGTCCGTAGA | 3.72 | 3.85 | 4.29 | 0.531 | 3.07 | 3.23 | 1.82 | 0.607
28 | TCTTGTAGATCAATTGAGGTTAAGAAAGTGCGCT | 0.953 | 0.568 | 0.0458 | 1.05 | 0.886 | 3.84 | 0.878 | 0.579
29 | TGATTGAGGTTAAAGATCAGGGAACGTGGCGTCG | 1.01 | 2.5 | 1.35 | 0.759 | 3.67 | 2.57 | 0.317 | 0.679

From the supplement of paper PMC6555819
